# Source: PubChem BioAssay
# A selection: hits, their analogues and other compounds. The true share with any hit is near 2.2%.
# NPR2 activator = GC-B (human) receptor activation. P20594. HEK293-GC-B cells, CNP EC30, cGMP TR-FRET; 0% at EC30 CNP, 100% saturating CNP. activation, % at 10 µM. 370,000 tested, 0.11% active. AID 1920062;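 active = activation at 10 µM reaching about 35% in either raw or pattern-adjusted values, limit read from the data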
# M18AAP inhibitor = PfM18AAP enzyme inhibition; AID 1822; recombinant PfM18AAP, H-Glu-NHMec fluorogenic cleavage; inhibition, % at 7.35 µM; 290,000 tested, 1.2% active;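 active = inhibition above the campaign mean inhibition over all tested compounds plus 3 SD, cut at about 28% in these data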;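 note: 0% = plate median of test compound wells and 100% = 2 mM ZnCl2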
# PLC-beta3 inh = blocks human PLC-beta3 enzyme activity; Q01970; Purified PLC-beta3, fluorogenic substrate, fluorescence; inhibition, % at 12.2 µM; 370,000 tested, 0.18% active; AID 720704; in the data active = inhibition above about 11%;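 note: 0% = median of compound wells on plate and 100% = full blocker control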
# NPR1 activator = GC-A (human) enzyme activation | P16066 | HEK293 GC-A cells, cGMP TR-FRET, EC30 ANP; 0% at EC30 ANP, 100% saturating ANP | activation, % at 10 µM | 370,000 tested, 0.14% active; in the data active = activation above about 40%
# PLC-gamma1 inh = PLC-gamma1 (human) inhibition, primary screen. purified PLC-gamma1, fluorogenic substrate, fluorescence. inhibition, % at 12.2 µM. 370,000 tested, 0.84% active. AID 720700; in the data active = inhibition above about 9.5%
# Rce1 inhib = inhibitors of yeast Ras-converting enzyme | calls only | Q03530 | 290,000 tested, 0.27% active | yeast membranes, quenched prenylated peptide cleavage fluorescence;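 active = fall in fluorescence gain of 50% or more versus controls, with final raw signal at or below 3038400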;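 note: plate controls were neutral control wells for no effect and wells lacking membranes for full effect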
# Target sequence (Q03530 whole entry, looked up): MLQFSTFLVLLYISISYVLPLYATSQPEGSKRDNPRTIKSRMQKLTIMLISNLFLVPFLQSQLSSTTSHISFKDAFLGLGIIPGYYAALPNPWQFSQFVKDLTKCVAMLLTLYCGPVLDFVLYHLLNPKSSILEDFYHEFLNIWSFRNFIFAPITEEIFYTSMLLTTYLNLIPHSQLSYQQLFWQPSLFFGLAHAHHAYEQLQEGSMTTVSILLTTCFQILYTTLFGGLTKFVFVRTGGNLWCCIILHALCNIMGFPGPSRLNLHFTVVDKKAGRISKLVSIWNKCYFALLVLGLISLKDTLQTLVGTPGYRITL
# * = called active by the depositor; i = inactive; nt = not tested or not shown; + = active, no number.
SMILES,NPR2 activator,M18AAP inhibitor,PLC-beta3 inh,NPR1 activator,PLC-gamma1 inh,Rce1 inhib
CC1=CC(=O)c2c(O)ccc(O)c2C1=O,nt,34.7*,nt,nt,nt,nt
COc1ccccc1N1CCN(C(=O)c2cc(C(C)(C)C)oc2C)CC1,5.0,28.5*,-5.8,-1.1,-0.6,i
CC(=O)Nc1c(O)nc(SCC(=O)Nc2c(C)cccc2C)[nH]c1=O,5.8,4.7,11.5*,2.1,11.8*,i
O=C1c2ccccc2C(=O)N1CCc1nc2ccccc2c(=O)n1CCCn1ccnc1,0.7,5.3,1.5,-2.7,-2.5,i
COc1cc(NC(=O)C2CCCN(S(=O)(=O)c3ccc(Br)s3)C2)cc(OC)c1 (stereo not given),-10.0,nt,-1.6,-6.9,1.6,nt
CC(C)C[C@@H]1COc2cccc(NCCO)c2S(=O)(=O)N1,4.8,nt,-1.6,3.3,-4.4,nt
COc1ccc(C(=O)CSc2nnc(-c3ccccc3)n2-c2ccc(Cl)cc2)cc1,-14.7,nt,-1.5,-7.5,-3.1,nt
Fc1ccc(-c2nc(-c3cccs3)no2)cc1,3.0,-3.6,-5.1,10.3,2.0,i
FC(F)(F)c1cccc(N2CCN(C3=Nc4ccccc4Sc4ccccc43)CC2)c1,-0.9,nt,-1.7,-2.2,1.2,nt
CCN(CC)c1ccc(/C=N/NC(=O)C(O)(c2ccccc2)c2ccccc2)o1,nt,2.7,nt,nt,nt,+
O=C(CSc1nnc(-c2ccccn2)n1-c1ccccc1)c1ccc(F)cc1,-2.6,nt,-0.8,0.7,2.6,nt
C#CCOCCOCCOCCNc1nc(N2CCOCC2)nc(N2CCN(C(=O)[C@H](CCC(=O)O)n3cc(C(N)CO)nn3)CC2)n1 (stereo not given in full),-1.9,nt,-4.4,0.1,6.5,nt
S=c1nccc(-c2cccs2)[nH]1,6.6,29.0*,-7.7,-7.5,-1.1,nt
O=C(COC(=O)/C=C/c1cccc(F)c1)Nc1ccccc1,-0.2,6.9,-1.4,0.5,0.2,i
CC(C)C(c1nnnn1Cc1cccs1)N1CCN(c2ccccc2)CC1 (stereo not given),4.8,-3.1,2.5,-0.7,7.7,i
Cc1csc(SCC(=O)N(C)C2CCS(=O)(=O)C2)n1 (stereo not given),90.4*,nt,-5.6,4.9,4.7,nt
CCC(=O)N[C@@H]1C[C@@H]2O[C@@H](CO)CC[C@@H]2O[C@@H]1CCc1ccc(-c2cccc(OC)c2)cc1,-4.6,nt,3.8,-2.6,1.7,nt
O=C(NNS(=O)(=O)c1ccccc1)c1csc(-c2cccnc2)n1,1.1,4.9,-7.0,-5.2,3.5,i
Nc1ccc(C(=O)O)cc1[N+](=O)[O-],0.1,3.4,-7.4,4.4,0.0,i
CCN(CC)CCCNC(=O)CC1Oc2ccccc2NC1=O (stereo not given),-4.1,nt,1.0,-1.5,-2.9,nt
Cc1ccc(NC(=S)N2CCC(c3ccc(C)cc3)C2)cc1 (stereo not given),4.4,39.0*,1.9,-0.3,-4.0,i
O=C(O)c1ccc2c(c1)C(=O)N(CCC1=CCCCC1)C2=O,-5.8,5.3,-1.1,0.0,12.9*,i
CC(=O)Nc1ccc(-n2cnnn2)cc1,3.3,0.7,3.4,0.5,1.5,i
Cc1c(C(=O)N/N=C/c2ccccc2Cl)[nH][nH]c1=O,0.6,nt,1.1,-3.5,-1.1,nt
O=c1c2cc3cc(Cl)ccc3nc2ncn1Cc1ccc(Oc2ccccc2)cc1,0.0,nt,-4.5,-0.8,-5.5,nt
SMILES,NPR2 activator,M18AAP inhibitor,PLC-beta3 inh,NPR1 activator,PLC-gamma1 inh,Rce1 inhib
COc1ccc(-c2cc(C(=O)N3CCN(c4ccccc4)CC3)c3ccccc3n2)cc1,0.6,-0.5,-246.8,-1.1,-203.7,+
Cn1nnnc1SCC(=O)Nc1nc(-c2ccc(F)c(F)c2)cs1,-0.2,1.2,-6.5,42.0*,-1.2,i
COC(=O)COc1ccc2cc(-c3ccccc3)c(=O)oc2c1,11.1,5.1,i,43.0*,i,i
c1ccc(Cn2ncc3c(N4CCN(C(c5ccccc5)c5ccccc5)CC4)ncnc32)cc1,3.4,1.5,-5.5,-3.1,-1.2,i
CC1=NN(c2ccccc2)C(=O)/C1=C\c1ccc(Oc2ccc([N+](=O)[O-])cc2[N+](=O)[O-])cc1,8.7,13.2,4.5,2.8,19.8*,i
COc1cc(OC)c(OC)cc1/C=C1\CC(C)C/C(=C\c2cc(OC)c(OC)cc2OC)C1=O (stereo not given),7.0,14.5,-159.7,49.4*,-125.9,i
Fc1ccccc1-c1n[nH]c(=S)n1CC1CCCO1 (stereo not given),7.1,31.6*,3.5,0.9,1.9,i
CCOC(=O)c1ccc(NC(=O)CSc2nnc(-c3cc(-c4ccccc4)n[nH]3)n2N)cc1,-8.4,nt,-0.2,-1.6,1.2,nt
Cc1ccc(C(=O)Nn2cnnc2)cc1,1.8,28.9*,-2.4,4.4,1.6,i
COc1ccc(OCC(=O)NS(=O)(=O)c2ccc(Cl)cc2)cc1,-2.3,-3.4,-5.9,2.6,-2.5,+
Cc1cnnc2c1-c1nonc1CC2,3.6,1.2,-0.1,-0.1,4.1,i
C=C(C)CSc1nc2sc3c(c2c(=O)n1-c1ccc(OC)cc1)CCN(C)C3,-1.1,2.4,-35.2,22.7,-23.7,+
CC(C)C[C@H](NC1(C(=O)NC2CCCCC2)CCOCC1)C(=O)NCC(c1ccccc1)c1ccccc1,-6.3,nt,-2.0,-3.9,1.9,nt
COc1ccc(-c2cc(-c3ccc(O)cc3)nc(N)c2C#N)cc1,10.0,0.6,i,34.6,i,i
Clc1ccc(Cl)c2sc(N3CCCC3)nc12,nt,1.7,1.0,nt,1.9,i
Cc1cccc(/C=N/NC(=O)c2c(-c3ccccc3)noc2C)c1O,-5.3,28.9*,-20.3,-2.7,-8.2,nt
CC(C)(C)OC(=O)NCc1ccccc1/C=C/S(=O)(=O)NCc1ccc(F)cc1,-0.7,nt,4.6,-6.5,1.4,nt
C=CCN1C(C(=O)OC)CN(Cc2cn(Cc3ccc(OC)cc3)nn2)CCS1(=O)=O (stereo not given),2.8,nt,3.1,3.5,0.3,nt
COc1ccc(S(=O)(=O)N2CCCCCC2)cc1NC(=O)CN(C)Cc1ccc2c(c1)OCO2,61.0*,nt,-5.5,41.2*,0.5,nt
COc1cccc(CNS(=O)(=O)c2cc3c(cc2Br)CC(C)N3C(C)=O)c1 (stereo not given),0.2,nt,4.2,3.2,1.4,nt
Nn1cnnc1N/N=C\c1ccc(-c2ccccc2[N+](=O)[O-])o1,0.9,53.9*,-32.4,-6.5,-22.9,i
